Experimental data published in PubChem BioAssay (EPA / NIEHS).
Several values for one entry are separate records, joined by “and”; a condition that tells them apart may be missing. Equal values may be shown once. Inconclusive results are not listed. Some structures have more than one record in an assay (separate samples or runs), and their calls can disagree. Activity calls are given as the source filed them. How the source made its calls, unless noted: active means hit-call score of the fitted dose curve at least 0.9, where 1 is the maximum; inactive means score below 0.9.

Assays:
[1] = read-out: succinate dehydrogenase complex iron sulfur subunit B (SDHB), SDHB (gene 6390); test: LTEA_HepaRG_SDHB: Life Technologies and Expression Analysis (LTEA) Assay for succinate dehydrogenase complex iron sulfur subunit B (SDHB) using HepaRG (AID 2283528); conditions: mRNA level, 48 h; actives raise or lower the signal
Procedure, shortened: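 HepaRG, 48 h exposure, 8-pt half-log series from 100 uM in 0.5% DMSO, duplicates. Readout: SDHB mRNA by Fluidigm qRT-PCR vs housekeeping genes; bidirectional fit relative to DMSO.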

[2] = read-out: Signal transducer and activator of transcription 3 (Homo sapiens) (UniProt P40763); test: LTEA_HepaRG_STAT3: Life Technologies and Expression Analysis (LTEA) Assay for Signal transducer and activator of transcription (STAT3) using HepaRG (AID 2283529); conditions: mRNA level, 48 h; actives raise or lower the signal
Procedure, shortened: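 HepaRG, 48 h exposure, 8-pt half-log series (top 100 uM), 0.5% DMSO vehicle, duplicates. Readout: STAT3 transcript by Fluidigm qRT-PCR, housekeeping-normalized; bidirectional fit vs DMSO baseline.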

[3] = read-out: solute carrier (SLCO1B1), SLCO1B1 (gene 10599); test: LTEA_HepaRG_SLCO1B1: Life Technologies and Expression Analysis (LTEA) Assay for solute carrier (SLCO1B1) using HepaRG (AID 2283530); conditions: mRNA level, 48 h; actives raise or lower the signal
Procedure, shortened: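 Gain or loss of SLCO1B1 mRNA is fitted against the 0.5% DMSO vehicle in human HepaRG liver cells treated 48 h at up to 100 uM in half-log steps. Expression comes from qRT-PCR normalized to endogenous controls.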

[4] = read-out: sulfotransferase 2A1 (SULT2A1), SULT2A1 (gene 6822); test: LTEA_HepaRG_SULT2A1: Life Technologies and Expression Analysis (LTEA) Assay for sulfotransferase 2A1 (SULT2A1) using HepaRG (AID 2283531); conditions: mRNA level, 48 h; actives raise or lower the signal
Procedure, shortened: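 Cells were plated and cultured 48 h, switched to serum-free induction medium, then dosed in duplicate for 48 h (8 concentrations, max 100 uM). RNA was isolated and SULT2A1 expression measured by qRT-PCR; gain or loss of signal fitted relative to DMSO.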

[5] = read-out: Transforming Growth Factor (TGFA), TGFA (gene 7039); test: LTEA_HepaRG_TGFA: Life Technologies and Expression Analysis (LTEA) Assay for Transforming Growth Factor (TGFA) using HepaRG (AID 2283532); conditions: mRNA level, 48 h; actives raise or lower the signal
Procedure, shortened: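 qRT-PCR read-out of TGFA transcript, normalized to three housekeeping genes, fitted bidirectionally against 0.5% DMSO baseline. Human HepaRG cultures received chemicals for 48 h at eight half-log concentrations, top 100 uM.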

[6] = read-out: Transforming Growth Factor (TGFB1), TGFB1 (gene 7040); test: LTEA_HepaRG_TGFB1: Life Technologies and Expression Analysis (LTEA) Assay for Transforming Growth Factor (TGFB1) Transporter using HepaRG (AID 2283533); conditions: mRNA level, 48 h; actives raise or lower the signal
Procedure, shortened: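 Expression change of TGFB1 in human HepaRG cells is measured after a 48 h chemical exposure, up to 100 uM in 0.5% DMSO vehicle. Curves are fitted in both directions relative to the DMSO baseline.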

TIMP1, TIMP1 (gene 7076) = test: LTEA_HepaRG_TIMP1: Life Technologies and Expression Analysis (LTEA) Assay for TIMP1 using HepaRG (AID 2283534); conditions: mRNA level, 48 h; actives raise or lower the signal
Procedure, shortened: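 We dosed human liver HepaRG cultures for 48 hours with up to 100 uM test chemical and measured TIMP1 expression by qRT-PCR. Activity in either direction is fitted relative to the 0.5% DMSO vehicle.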

[7] = read-out: Tumor necrosis factor receptor 1 (TNFRSF1A), TNFRSF1A (gene 7132); test: LTEA_HepaRG_TNFRSF1A: Life Technologies and Expression Analysis (LTEA) Assay for Tumor necrosis factor receptor 1 (TNFRSF1A) using HepaRG (AID 2283535); conditions: mRNA level, 48 h; actives raise or lower the signal
Procedure, shortened: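 Expression of TNFRSF1A in human HepaRG liver cells was measured by qRT-PCR 48 h after chemical dosing (maximum 100 uM). Bidirectional curve fitting used 0.5% DMSO as baseline.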

[8] = read-out: Thyroid Hormone Responsive (THRSP), THRSP (gene 7069); test: LTEA_HepaRG_THRSP: Life Technologies and Expression Analysis (LTEA) Assay for Thyroid Hormone Responsive (THRSP) using HepaRG (AID 2283536); conditions: mRNA level, 48 h; actives raise or lower the signal
Procedure, shortened: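 qRT-PCR read-out (Fluidigm TaqMan), housekeeping-normalized (ACTB/GAPDH/POLR2A). HepaRG, 48 h chemical exposure, 8-pt half-log series from 100 uM in 0.5% DMSO, duplicates. Bidirectional curve fit vs 0.5% DMSO baseline.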

[9] = read-out: Cellular tumor antigen p53 (Homo sapiens) (UniProt P04637); test: LTEA_HepaRG_TP53: Life Technologies and Expression Analysis (LTEA) Assay for Tumor Protein P53 (TP53) using HepaRG (AID 2283537); conditions: mRNA level, 48 h; actives raise or lower the signal
Procedure, shortened: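 HepaRG, 48 h exposure, top 100 uM, half-log 8-point, 0.5% DMSO vehicle, duplicates. Read: TP53 mRNA by TaqMan qRT-PCR, normalised to ACTB/GAPDH/POLR2A; bidirectional fit vs DMSO.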

[10] = read-out: UDP glucuronosyltransferase (UGT1A1), UGT1A1 (gene 54658); test: LTEA_HepaRG_UGT1A1: Life Technologies and Expression Analysis (LTEA) Assay for UDP glucuronosyltransferase (UGT1A1) using HepaRG (AID 2283538); conditions: mRNA level, 48 h; actives raise or lower the signal
Procedure, shortened: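 mRNA induction or loss of UGT1A1, by TaqMan qRT-PCR, in duplicate HepaRG wells after 48 h exposure to half-log dilutions topping at 100 uM; DMSO (0.5%) served as baseline.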

[11] = read-out: UDP glucuronosyltransferase (UGT1A6), UGT1A6 (gene 54578); test: LTEA_HepaRG_UGT1A6: Life Technologies and Expression Analysis (LTEA) Assay for UDP glucuronosyltransferase (UGT1A6) using HepaRG (AID 2283539); conditions: mRNA level, 48 h; actives raise or lower the signal
Procedure, shortened: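 Endpoint is UGT1A6 transcript induction or loss in a human liver cell line, quantified by TaqMan qRT-PCR 48 h after dosing. Concentrations ran from 100 uM downward in half-log steps in 0.5% DMSO; activity was fitted in both directions versus vehicle.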

[12] = LTEA_HepaRG_LDH_cytotoxicity: Cytotoxicity Assessment in the Life Technologies and Expression Analysis (LTEA) Assay (AID 2283563; active means hit-call score of the fitted dose curve at least 0.9, where 1 is the maximum;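 on AC50: LDH activity released into spent culture medium as a marker of cell death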)
Procedure, shortened: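 Human HepaRG hepatic cells are treated with test chemicals for 48 h at up to 100 uM in 0.5% DMSO. Cytotoxicity is scored from medium LDH against the vehicle control.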

[13] = ATG_XTT_Cytotoxicity: Cytotoxicity Assessment in the Attagene TRANS-FACTORIAL HepG2 Assay (AID 2283584; active means hit-call score of the fitted dose curve at least 0.9, where 1 is the maximum;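 on AC50: XTT signal for cell number as viability in transfected HepG2 cells; cells exposed to compound for 24 h before reading; active means loss of viability signal versus DMSO baseline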)
Procedure, shortened: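 Transfect HepG2 with GAL4-UAS reporter units, dose compound, incubate 24 h, then measure viable cell number by XTT. Fit concentration response against DMSO baseline.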

[14] = biological target: Cellular tumor antigen p53 (Homo sapiens) (UniProt P04637); test: TOX21_p53_BLA_p2_ratio: Tox21 HCT-116 p53 Agonism Beta-lactamase Assay, Ratio, Phase 2 (AID 2283592; active means hit-call score of the fitted dose curve at least 0.9, where 1 is the maximum)
Cellular tumor antigen p53 (Homo sapiens), sequence (P04637 whole entry, looked up): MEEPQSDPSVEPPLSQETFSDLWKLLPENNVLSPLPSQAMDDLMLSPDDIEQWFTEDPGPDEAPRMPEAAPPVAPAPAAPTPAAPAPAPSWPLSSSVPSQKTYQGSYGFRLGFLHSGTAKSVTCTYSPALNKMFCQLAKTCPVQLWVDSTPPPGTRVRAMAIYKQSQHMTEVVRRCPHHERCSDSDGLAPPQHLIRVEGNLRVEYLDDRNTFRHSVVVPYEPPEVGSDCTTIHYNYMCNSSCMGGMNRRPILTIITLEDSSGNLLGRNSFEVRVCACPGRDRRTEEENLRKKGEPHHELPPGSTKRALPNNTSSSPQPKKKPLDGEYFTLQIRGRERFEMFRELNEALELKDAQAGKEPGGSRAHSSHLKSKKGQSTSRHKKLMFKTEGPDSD
Procedure, shortened: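 Cleaved-to-uncleaved substrate ratio (460 vs 530 nm) measured in HCT116 cells with an inducible beta-lactamase reporter linked to p53 activity. Compounds incubated 16 h at 37C before 2 h room-temperature CCF4-AM loading.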

[15] = TOX21_p53_BLA_p3_viability: Viability Assessment in the Tox21 HCT-116 p53 Agonism Beta-lactamase Assay, Phase 3 (AID 2283593; active means hit-call score of the fitted dose curve at least 0.9, where 1 is the maximum;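 further: cells exposed to compound for 16 h before reading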)
Procedure, shortened: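 HCT116 cells, 4000/well, dosed 5 h after plating by pin transfer (217-fold dilution from DMSO stock) and incubated 16 h at 37C, 5% CO2. Viability read as ATP luminescence with CellTiter-Glo after 30 min at room temperature.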

[16] = biological target: Cellular tumor antigen p53 (Homo sapiens) (UniProt P04637); test: TOX21_p53_BLA_p3_ratio: Tox21 HCT-116 p53 Agonism Beta-lactamase Assay, Ratio, Phase 3 (AID 2283596; active means hit-call score of the fitted dose curve at least 0.9, where 1 is the maximum)
Procedure, shortened: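 Cells were seeded at 4000/well, rested 5 h at 37C, then dosed with DMSO compound solutions (217-fold dilution) for 16 h. CCF4-AM substrate was loaded for 2 h at room temperature, and the 460/530 nm emission ratio was fitted for gain of signal versus DMSO.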

[17] = TOX21_p53_BLA_p4_viability: Viability Assessment in the Tox21 HCT-116 p53 Agonism Beta-lactamase Assay, Phase 4 (AID 2283597; active means hit-call score of the fitted dose curve at least 0.9, where 1 is the maximum;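 further: hits lower the luminescence signal meaning cytotoxicity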)
Procedure, shortened: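 Viability is taken as cellular ATP: after 16 h compound exposure of HCT116 cells and a 2 h room-temperature CCF4-AM substrate step, CellTiter-Glo reagent is added and luminescence is measured 30 min later.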

[18] = read-out: X-box binding protein 1 (XBP1), XBP1 (gene 7494); test: LTEA_HepaRG_XBP1: Life Technologies and Expression Analysis (LTEA) Assay for X-box binding protein 1 (XBP1) using HepaRG (AID 2283540); conditions: mRNA level, 48 h; actives raise or lower the signal
Procedure, shortened: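 Human HepaRG monolayers receive test chemical for 48 h across an eight-point half-log series starting at 100 uM. XBP1 mRNA gain or loss is scored against DMSO by qRT-PCR.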

[19] = TOX21_p53_BLA_p2_viability: Viability Assessment in the Tox21 HCT-116 p53 Agonism Beta-lactamase Assay, Phase 2 (AID 2283591; active means hit-call score of the fitted dose curve at least 0.9, where 1 is the maximum;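 further: compound exposure lasted 16 h at 37 °C; actives lower the ATP signal meaning cytotoxicity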)
Procedure, shortened: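 HCT116 p53-bla cells, 4000/well, dosed after 5 h plating (217-fold dilution of DMSO stocks) and incubated 16 h at 37C. Viability taken as cellular ATP by CellTiter-Glo luminescence after 30 min RT; signal loss marks cytotoxicity.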

Measured: AC50

Signal transducer and activator of transcription 3 (Homo sapiens), sequence (P40763 whole entry, looked up): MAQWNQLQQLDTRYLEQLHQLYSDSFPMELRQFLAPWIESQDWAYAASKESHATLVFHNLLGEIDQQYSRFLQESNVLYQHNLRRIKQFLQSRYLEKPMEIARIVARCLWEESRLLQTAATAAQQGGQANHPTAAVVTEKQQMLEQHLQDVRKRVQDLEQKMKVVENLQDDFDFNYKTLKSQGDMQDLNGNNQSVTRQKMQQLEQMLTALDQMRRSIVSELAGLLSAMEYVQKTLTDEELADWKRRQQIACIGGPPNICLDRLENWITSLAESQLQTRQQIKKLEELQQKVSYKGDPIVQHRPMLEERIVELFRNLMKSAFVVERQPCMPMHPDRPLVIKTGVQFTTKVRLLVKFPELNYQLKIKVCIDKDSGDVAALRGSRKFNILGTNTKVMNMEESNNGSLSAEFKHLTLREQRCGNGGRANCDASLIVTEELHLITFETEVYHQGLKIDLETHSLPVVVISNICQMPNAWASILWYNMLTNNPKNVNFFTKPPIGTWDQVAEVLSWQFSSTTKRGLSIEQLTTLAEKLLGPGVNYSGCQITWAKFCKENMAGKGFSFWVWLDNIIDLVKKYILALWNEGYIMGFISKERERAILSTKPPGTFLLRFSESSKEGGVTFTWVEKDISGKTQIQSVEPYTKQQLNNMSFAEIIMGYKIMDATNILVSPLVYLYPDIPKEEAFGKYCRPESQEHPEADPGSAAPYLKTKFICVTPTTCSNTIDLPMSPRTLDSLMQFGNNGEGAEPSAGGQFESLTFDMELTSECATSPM

CC1(C)CC(N=C=O)CC(C)(CN=C=O)C1 (stereo unspecified)
not listed: [18] | [19]
inactive: all other assays above

CCCCC(CC)COC(=O)CC(C(=O)OCC(CC)CCCC)S(=O)(=O)O (stereo unspecified)
active: [1] 86.7 µM | [3] 85.5 µM | [4] 80.2 µM | [5] 50 µM | [6] 77.6 µM | [7] 93.5 µM | [9] 50 µM | [11] 79.9 µM | [12] 75.3 µM | [13] 43.8 µM | [19] 59.8 µM [middle of 4 runs] | [14] 77.1 µM and 82.5 µM | [15] 71.8 µM and 65 µM and 42 µM | [16] 85.9 µM and 83.5 µM | [17] 50.1 µM [middle of 4 runs]
inactive: [2] | TIMP1, TIMP1 (gene 7076) | [8] | [18] | [14] | [15] | [16]

CCCCCCCCCCO
active: TIMP1, TIMP1 (gene 7076) 12.2 µM
not listed: [10] | [15] | [17]
inactive: all other assays above

Cc1nc(-c2ccc3c(c2)CCN(CCC2CCC(NC(=O)/C=C/c4ccc(F)cc4)CC2)CC3)no1 (stereo unspecified)
not listed: [11] | [15] | [18]
inactive: all other assays above

O=C(O)CCCCC(=O)O
not listed: [10]
inactive: all other assays above

O=C(O)Cc1ccccc1Nc1c(Cl)cccc1Cl
active: [10] 6.2 µM | [14] 68.9 µM | [16] 86 µM | [17] 46.1 µM
inactive: [1] | [2] | [3] | [4] | [5] | [6] | TIMP1, TIMP1 (gene 7076) | [7] | [8] | [9] | [12] | [13] | [19] | [14] | [15] | [16]

OC[C@@H](O)[C@@H](O)[C@H](O)[C@H](O)CO
not listed: [10] | [17]
inactive: all other assays above
